Assay results from the supplement of paper PMC3842684.

How the values were obtained:
[1] = tested on: P. falciparum NF54-pfs16-GFP early (I-III) stage gametocytes; test: relative % inhibition of viable gametocyte number; higher = more gametocytocidal; details: stage: early (I-III) gametocyte, incubation 72 h
How it was run: (§1)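 Early-stage (I/IIa, day 2) or late-stage (day 8) NF54 pfs16-GFP gametocytes were isolated by magnet and plated in 384-well poly-D-lysine imaging plates at 10% parasitaemia and 0.1% haematocrit, with compound in duplicate at 5 or 0.5 µM. After 72 h at 37°C under 5% CO2 and 5% O2, MitoTracker Red was added overnight. Confocal imaging scored elongated GFP objects whose MitoTracker signal passed a cut-off as viable gametocytes. Relative inhibition was normalised against vehicle and positive-control wells on the same plate.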

[2] = tested on: P. falciparum NF54-pfs16-GFP late (IV-V) stage gametocytes; test: as above; details: stage: late (IV-V) gametocyte, incubation 72 h
How it was run: as §1

**Q.** How did the relative % inhibition ([1]; 0.5 µM) turn out when `CN(N=O)C1=C(NC2CCCCC2)C(=O)c2ccccc2C1=O` was run?
**A.** 34.8%

**Q.** What about the relative % inhibition ([1]; 5 µM) of the same compound?
**A.** 10.4%

**Q.** What about the relative % inhibition ([2]; 0.5 µM) of the same compound?
**A.** 20.6%

**Q.** And the relative % inhibition ([2]; 5 µM)?
**A.** 38.1%

**Q.** What does the source list for `COc1ccc(CN2CCN(Cc3ccccc3)CC2)c(O)c1`?
**A.** relative % inhibition ([1]; 0.5 µM): -13.8%; relative % inhibition ([1]; 5 µM): -3.4%; relative % inhibition ([2]; 0.5 µM): 12.2%; relative % inhibition ([2]; 5 µM): 7.95%

**Q.** With `Oc1ccc(Br)cc1CN1CCN(Cc2ccc(Cl)cc2)CC1` as the compound, how does the relative % inhibition ([1]; 0.5 µM) read?
**A.** 12.1%

**Q.** And the relative % inhibition ([1]; 5 µM)?
**A.** 88.4%

**Q.** What about the relative % inhibition ([2]; 0.5 µM) of the same compound?
**A.** 26.8%

**Q.** And the relative % inhibition ([2]; 5 µM)?
**A.** 31%

**Q.** Which results are given for `C=CC12CCN(CC1)C(C(O)c1ccnc3ccc(OC)cc13)C2` (stereo not drawn)?
**A.** relative % inhibition ([1]; 0.5 µM): 91.6%; relative % inhibition ([1]; 5 µM): 75.8%; relative % inhibition ([2]; 0.5 µM): 37.9%; relative % inhibition ([2]; 5 µM): 36.1%

**Q.** For `Oc1ccc(C(=C(Cl)Cl)c2ccc(O)cc2)cc1`, which relative % inhibition ([1]; 0.5 µM) is on record?
**A.** -6.22%

**Q.** What about the relative % inhibition ([1]; 5 µM) of the same compound?
**A.** 29.1%

**Q.** What about the relative % inhibition ([2]; 0.5 µM) of the same compound?
**A.** -1.73%

**Q.** And the relative % inhibition ([2]; 5 µM)?
**A.** -7.57%

**Q.** Which relative % inhibition ([1]; 0.5 µM) does the source give for `CCCc1cc(O)c2c3c(c(=O)oc2c1)CN(C)CC3` here?
**A.** 38.5%

**Q.** What about the relative % inhibition ([1]; 5 µM) of the same compound?
**A.** 91.6%

**Q.** What about the relative % inhibition ([2]; 0.5 µM) of the same compound?
**A.** 38.3%

**Q.** And the relative % inhibition ([2]; 5 µM)?
**A.** 49.1%

**Q.** What does the source list for `O=C(CCc1ccco1)NC1CCN(CC2(c3ccc(Cl)cc3)CCC2)CC1`?
**A.** relative % inhibition ([1]; 0.5 µM): -4.87%; relative % inhibition ([1]; 5 µM): 91.7%; relative % inhibition ([2]; 0.5 µM): 21.7%; relative % inhibition ([2]; 5 µM): 82.2%

**Q.** With `COc1cc(CNCCc2ccc(Cl)cc2)cc(OC)c1O` as the compound, how does the relative % inhibition ([1]; 0.5 µM) read?
**A.** 9.61%

**Q.** What about the relative % inhibition ([1]; 5 µM) of the same compound?
**A.** 87.4%

**Q.** And the relative % inhibition ([2]; 0.5 µM)?
**A.** -10.8%

**Q.** What about the relative % inhibition ([2]; 5 µM) of the same compound?
**A.** 3.51%

**Q.** How did the relative % inhibition ([1]; 0.5 µM) turn out when `Oc1ccc(Br)cc1CN1CCN(Cc2cccc(F)c2)CC1` was run?
**A.** -1.27%

**Q.** And the relative % inhibition ([1]; 5 µM)?
**A.** 63.9%

**Q.** What about the relative % inhibition ([2]; 0.5 µM) of the same compound?
**A.** 50.4%

**Q.** And the relative % inhibition ([2]; 5 µM)?
**A.** 95.9%

**Q.** Which results are given for `CCCCCCc1cc(O)c2c3c(c(=O)oc2c1)CCC(C)C3` (stereo not drawn)?
**A.** relative % inhibition ([1]; 0.5 µM): -14.4%; relative % inhibition ([1]; 5 µM): 86.1%; relative % inhibition ([2]; 0.5 µM): 69.5%; relative % inhibition ([2]; 5 µM): 98.9%

**Q.** `CCOc1cc(CNC(C)C(O)c2ccccc2)cc(Cl)c1OCC` (stereo not drawn) was tested. Which relative % inhibition ([1]; 0.5 µM) did it give?
**A.** -15.8%

**Q.** What about the relative % inhibition ([1]; 5 µM) of the same compound?
**A.** -1.9%

**Q.** And the relative % inhibition ([2]; 0.5 µM)?
**A.** 32.7%

**Q.** What about the relative % inhibition ([2]; 5 µM) of the same compound?
**A.** 74.4%

**Q.** Which results are given for `CCOc1c(Cl)cc(CNC(C)C(O)c2ccccc2)cc1OC` (stereo not drawn)?
**A.** relative % inhibition ([1]; 0.5 µM): -16.9%; relative % inhibition ([1]; 5 µM): 71.9%; relative % inhibition ([2]; 0.5 µM): -0.71%; relative % inhibition ([2]; 5 µM): 31.3%
